Drawing on PubChem BioAssay (NCI), this text covers growth for 13 compounds.

Test systems include NCI-H23 lung; NCI-H226 lung; NCI-H322M lung; HOP-62 NSCLC; NCI-H460 lung; HOP-92 NSCLC; NCI-H522 lung; A549/ATCC NSCLC; 786-0 renal; COLO 205 colon.
Holding throughout (assay): NCI-60 one-dose screen, 48 h (100 = growth as untreated, 0 = no growth, -100 = all killed)
Common to all, as to conditions: 10 µM unless noted

This is part of a sample that, as a whole, favours compounds with a hit. Of some 83,000 tested, about 20% had one in any assay.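 A percent growth of 40 corresponds to 60% growth inhibition; 0 means no net growth; -100 means all cells died. Active threshold: below 10.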 Unmarked numbers belong to inactive results. Active and inactive are the calls of the source.

As for `COc1ccc(/C=C2\N=C(Nc3ccccc3)N(NC(=O)c3ccccn3)C2=O)cc1`, the growth in the test with NCI-H23 lung was 101%; in the test with NCI-H226 lung, 98.1%; with NCI-H322M lung, 106%; in the test with HOP-62 NSCLC, 107%; in the test with NCI-H460 lung it was 99.7%; with HOP-92 NSCLC, 95.8%. In addition, the growth is 90% with NCI-H522 lung, 99.1% in the test with A549/ATCC NSCLC, 96.4% in the test with 786-0 renal and 115% with COLO 205 colon.
For `c1cc2ccc3cc2cc1CNCCN1CCNCc2ccc4ccc(cc4c2)CNCCN(CCNC3)CCNCc2ccc3ccc(cc3c2)CNCC1`, the growth in the test with NCI-H23 lung was -7% (active); with NCI-H226 lung, 6.46% (active); in the test on NCI-H322M lung it was 56.3%; in the test on HOP-62 NSCLC it was 60.3%; with NCI-H460 lung, 16.1%; in the test with HOP-92 NSCLC, -17.9% (active). Besides, the growth in the test on NCI-H522 lung was 0.768% (active); in the test with A549/ATCC NSCLC, 2.2% (active); with 786-0 renal it was 89.7%; with COLO 205 colon, -32.7% (active).
Regarding `Cc1ccc(S(=O)(=O)Nc2ccccc2)cc1N`, the growth is 90.8% in the test on NCI-H23 lung; 95.6% in the test with NCI-H226 lung; 97% in the test on NCI-H322M lung; 86.2% with HOP-62 NSCLC; 99.5% in the test with NCI-H460 lung; 75.2% in the test on HOP-92 NSCLC. Besides, the growth in the test on NCI-H522 lung was 23.5%; in the test with A549/ATCC NSCLC, 81.3%; with 786-0 renal, 99.8%; in the test with COLO 205 colon, 119%.
With `O=C(O)CSCc1nnc2n(Cc3ccccc3)c(=O)c3c4c(sc3n12)CCCC4`, the growth was 90.8% with NCI-H23 lung; 87.2% with NCI-H226 lung; 101% in the test with NCI-H322M lung; 139% in the test with HOP-62 NSCLC; 111% in the test with NCI-H460 lung; 74.5% in the test with HOP-92 NSCLC. For the same compound, the growth in the test with NCI-H522 lung is 63.7%; with A549/ATCC NSCLC it was 93.7%; in the test with 786-0 renal it was 132%; in the test with COLO 205 colon, 88.2%.
With `O=C(Nc1ccc(Oc2ccc(F)cc2)c(Cl)c1)c1cnccn1`, the growth with NCI-H23 lung was 65.6%; in the test on NCI-H226 lung, 74.4%; with NCI-H322M lung, 82.2%; in the test with HOP-62 NSCLC, 56.2%; with NCI-H460 lung it was 28%; with HOP-92 NSCLC, 58.2%. In addition, the growth is 54.2% in the test with NCI-H522 lung, 43.7% in the test on A549/ATCC NSCLC, 81% with 786-0 renal and 69.3% with COLO 205 colon.
Consider `CSc1nc(=S)c2nc(SC)n(-c3ccccc3)c2[nH]1`, for which the growth in the test on NCI-H23 lung was 103%; in the test on NCI-H226 lung it was 90.8%; in the test on NCI-H322M lung, 96.8%; in the test with HOP-62 NSCLC, 85.5%; with NCI-H460 lung, 95.5%; in the test on HOP-92 NSCLC, 77.6%. Besides, the growth in the test with NCI-H522 lung was 70.1%; in the test with A549/ATCC NSCLC, 97.8%; with 786-0 renal it was 101%; in the test with COLO 205 colon, 101%.
For `O=S(=O)(/N=c1/n(-c2ccccc2)nc2n1CCN2C1=NCCN1)c1ccc(-c2ccccc2)cc1`, the growth in the test on NCI-H23 lung is 101%; in the test on NCI-H226 lung, 101%; in the test on NCI-H322M lung it was 104%; in the test on HOP-62 NSCLC it was 99.1%; in the test with NCI-H460 lung it was 94.8%; with HOP-92 NSCLC, 82.3%. The growth in the test with NCI-H522 lung is 106%; with A549/ATCC NSCLC, 90.1%; in the test with 786-0 renal, 89%; in the test with COLO 205 colon, 109%.
With `COc1ccc(C2CC(c3cc(OC)c(OC)c(OC)c3)=NN2C(C)=O)cc1OCC(=O)Nc1nc2ccc(C(F)(F)F)cc2s1` (stereo not given), the growth in the test with NCI-H23 lung is 67.3%; in the test on NCI-H226 lung, 40.2%; with NCI-H322M lung, 79.6%; in the test with HOP-62 NSCLC, 57.1%; with NCI-H460 lung, 67.6%; in the test on HOP-92 NSCLC, -3.98% (active). For the same compound, the growth in the test on NCI-H522 lung was 66.6%; in the test with A549/ATCC NSCLC, 50.5%; in the test on 786-0 renal, 60.1%; in the test on COLO 205 colon it was 85%.
`CCN(CC)c1ccc(/C=C/c2ccc3cc(C)ccc3[n+]2CC)cc1`: the growth with NCI-H23 lung is -1.98% (active); in the test with NCI-H226 lung it was 21.4%; with NCI-H322M lung, 35.9%; with HOP-62 NSCLC it was 4.01% (active); in the test with NCI-H460 lung, -48.4% (active); in the test with HOP-92 NSCLC, -17.5% (active). Moreover, the growth is -27.7% (active) in the test on NCI-H522 lung, 8.77% (active) in the test on A549/ATCC NSCLC, 16.2% in the test with 786-0 renal and -21.7% (active) with COLO 205 colon.
As to `O=[N+]([O-])c1cc([N+](=O)[O-])c(C(F)(F)F)cc1NN=C(c1ccc(O)cc1)c1ccc(O)cc1`, the growth in the test on NCI-H23 lung was -15.7% (active); in the test with NCI-H226 lung, 78.6%; in the test on NCI-H322M lung, 113%; in the test on HOP-62 NSCLC it was -55.4% (active); in the test with NCI-H460 lung, -37.8% (active); in the test with HOP-92 NSCLC it was 108%. Moreover, the growth with NCI-H522 lung was -61.5% (active); with A549/ATCC NSCLC it was -60.4% (active); with 786-0 renal, -27.5% (active); in the test on COLO 205 colon, -11% (active).
As for `FC(F)(F)c1ccc2c(c1)Sc1ccccc1N2`, the growth was 96.4% in the test on NCI-H23 lung; 94% in the test with NCI-H226 lung; 103% in the test with NCI-H322M lung; 97% in the test on HOP-62 NSCLC; 104% in the test with NCI-H460 lung; 79.9% in the test with HOP-92 NSCLC. For the same compound, the growth is 84.9% in the test with NCI-H522 lung, 95.4% in the test on A549/ATCC NSCLC, 89.6% with 786-0 renal and 110% in the test with COLO 205 colon.
As for `CN(C)Cc1ccc[nH]1`, the growth with NCI-H23 lung is 93.2%; in the test with NCI-H226 lung it was 93.3%; in the test with NCI-H322M lung it was 130%; with HOP-62 NSCLC, 117%; in the test on NCI-H460 lung it was 103%; in the test with HOP-92 NSCLC, 103%. For the same compound, the growth in the test on NCI-H522 lung was 67.6%; in the test on A549/ATCC NSCLC, 99.4%; in the test on 786-0 renal, 107%; in the test with COLO 205 colon, 101%.
In the case of `CN(C)c1ccc(-c2ccc(-c3ccc(C(=N)N)cc3)s2)cc1`, the growth in the test on NCI-H23 lung was -46.4% (active); with NCI-H226 lung, 87.4%; with NCI-H322M lung, 40.2%; in the test with HOP-62 NSCLC it was -33.2% (active); with NCI-H460 lung it was -71.1% (active); with HOP-92 NSCLC, 24.5%. Also, the growth in the test with NCI-H522 lung is -50.3% (active); in the test on A549/ATCC NSCLC, -72.7% (active); in the test on 786-0 renal it was -63.9% (active); with COLO 205 colon it was -66.6% (active).
